Screens (PubChem BioAssay)
Pf apPOL block – Pf-apPOL inhibitors, biochemical, fluorescence. Plasmodium falciparum apicoplast DNA polymerase (apPOL). inhibition, % at 10 µM. hit rate 0.25% among 210,000. AID 1794808, 2022. Recombinant Pf-apPOL, molecular beacon fluorescence, 1.5 h
mHTT-CaM PPI inh – mutant huntingtin-calmodulin interaction inhibitors – biochemical, AlphaScreen, primary screen. P42858. AlphaScreen His-mHTT/GST-CaM binding, luminescence. inhibition, % at 15 µM. hit rate 3.6% among 190,000. AID 1671202, 2021;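 also: 0% = both proteins with DMSO and 100% = one protein alone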
Starred values were filed as active, the others as inactive; . = no result shown; ! = not active in a repeat. The list is not random: actives were taken first. Their share in the collection is about 3.5%. Rule as the data show it: active = inhibition above about 50%; inactive = the rest.

SMILES | Pf apPOL block | mHTT-CaM PPI inh
O=C(O)c1cccc(N=Cc2cc(Cl)cc([N+](=O)[O-])c2O)c1 | 2 | 9
CC1C(=O)N2CCCc3cc(NC(=O)C(=O)NCCc4c[nH]c5ccccc45)cc1c32 (stereo unspecified) | -8 | 76*
COc1ccc(CC(=O)N2CCCC2c2ccccc2Cl)cc1 (stereo unspecified) | 2 | 6
COc1ccccc1NC(=O)c1c(NCc2ccccn2)sc2c1CCCC2 | -16 | 50*
COC(=O)C(NC(=O)c1ccc(C)cc1)C12CC3CC(CC(C3)C1)C2 (stereo unspecified) | 1 | -13
Cc1nc2c(SCC(=O)NCc3ccco3)nnc(-c3ccccc3)c2s1 | 40 | 53*
COc1ccc(-c2nnc(NC(=O)c3ccc(S(=O)(=O)N(C)C)cc3)o2)cc1 | -1 | 30
CNC(=O)c1cc2cc(Br)ccc2oc1=O | -1 | -1
COc1ccc(C(Nc2cccc(C)n2)c2ccc3cccnc3c2O)cc1 (stereo unspecified) | 3 | 100*
COc1cc(C(CCN2CCCC2)c2c(OC)cc(OC)c3ccc(=O)oc23)cc(OC)c1OC (stereo unspecified) | -3 | 8
CCc1ccc(NC(=O)C2CCCN(c3nnc4ccccn34)C2)cc1 (stereo unspecified) | -4 | 56*
Cc1ccc(-c2csc3ncn(C(C)C(=O)O)c(=O)c23)cc1C (stereo unspecified) | -5 | -1
COc1ccccc1-n1nc(C(=O)Nc2c(F)cccc2F)c2ccccc2c1=O | -5 | 18
CN1CC2c3ccccc3OC(c3ccc4c(c3)OCO4)C2([N+](=O)[O-])O1 (stereo unspecified) | . | 96*
CCOc1ccc(N2COc3ccc(OC)cc3C2)cc1 | -5 | 51*
CC1(C)C(C=C(Cl)Cl)C1C(=O)Nc1cccc(C(F)(F)F)c1 (stereo unspecified) | -1 | 53*
CCOc1ccc(C=Nc2ccc(S(=O)(=O)Nc3ccccn3)cc2)cc1OCC | 6 | -1
CN(CC(=O)NCc1ccc(Cl)cc1)S(=O)(=O)c1ccc2[nH]c3c(c2c1)CCCC3 | -3 | 58*
O=C(Nc1cccc(F)c1)N1CCCC2(C1)Nc1cccnc1NC2=NCc1ccccc1 (stereo unspecified) | -8 | 64*
Cc1cccc(-n2nc3c(c2NC(=O)COc2ccc(Cl)cc2)CS(=O)C3)c1C (stereo unspecified) | -3 | 15
CC(C)C(=O)NC(c1ccc(Cl)cc1Cl)c1ccc2cccnc2c1O (stereo unspecified) | -66 | 96*
O=C(NC1CC1)c1nc(N2CCCCCC2)c2oc3ccccc3c2n1 | -9 | 52*
CCCc1cc(=O)oc2cc(OCc3ccc([N+](=O)[O-])cc3)ccc12 | -2 | -2
Cc1sc2c(=O)n(C(C)C)cnc2c1C(=O)N1CCN(c2ccccc2)CC1 | 2 | 8
CCN1CCN(c2ncc3c(n2)CCN(Cc2cc(Br)cs2)C3)CC1 | -1 | 34
SMILES | Pf apPOL block | mHTT-CaM PPI inh
COc1ccc(C(=O)N2CCC(c3nc(CCNC(C)=O)cs3)CC2)cc1 | -8 | 1
CC(=O)c1ccc(N2CCN(Cc3ccccn3)CC2)cc1 | -2 | -10
N#CCCN(CC1CCCO1)C(=S)NC1CC2C=CC1C2 (stereo unspecified) | -11 | .
CCOC(=O)C(Oc1ccc2c(=O)c(-c3ccccc3OC)coc2c1)c1ccccc1 (stereo unspecified) | -5 | 58*!
COc1ccc(C(=O)O)cc1S(=O)(=O)Nc1ccc(F)cc1 | -3 | -3
Cc1nc(-c2ccncc2)nc2c1CCC(=O)N2Cc1ccccn1 | -7 | 6
O=C(COc1cccc2c1CCN(Cc1ccc(Cl)cc1)C2=O)NCc1ccco1 | -11 | 70*
COc1ccc(Br)cc1C(=O)Nc1cccc(-c2nc3ncccc3o2)c1 | 1 | -2
COCCCN1COc2ccc3c(=O)c(Oc4ccc(C(=O)OC)cc4)c(C)oc3c2C1 | -19 | 3
Cc1cccc2sc(NC(=O)CCS(=O)(=O)c3ccc(Br)s3)nc12 | -2 | 5
COc1ccc(-c2oc(N=CN3CCCCCC3)c(C#N)c2-c2ccc(OC)cc2)cc1 | 3 | 20
COc1ccc(-c2cnc(-c3c(O)c(C)nc4ccccc34)o2)cc1 | -1 | 60*
O=C(NCC(O)(c1ccccc1)C(F)(F)F)c1ccsc1 (stereo unspecified) | -9 | -18
COc1ccc(NC(=O)CCN2CCN(C3c4ccccc4-c4ccccc43)CC2)cc1 | -4 | 17
COc1cc(CN2CCc3nc(Nc4ccccc4F)ncc3C2)ccc1OC(C)C | -3 | 11
CCOc1cc(/C=C2/C(=O)N(c3ccccc3)N=C2C)ccc1O | 8 | 43
CCOC(=O)c1ccc(NC(=O)C2CCCN(c3ccc(-n4cccn4)nn3)C2)cc1 (stereo unspecified) | -2 | 8
